Compounds with a hit are over-represented: about 4.6% of the library has one in this group of screens.
D1 PAM: human D1 dopamine receptor positive modulation | P21728 | HEK293 TREx D1 cells, calcium flux, dopamine EC20 potentiation | potentiation, % at 10 µM | 360,000 compounds, 0.036% hits | AID 504651; in the data active means potentiation above about 30%; further: 0% is about no effect
Target sequence (P21728 whole entry, looked up): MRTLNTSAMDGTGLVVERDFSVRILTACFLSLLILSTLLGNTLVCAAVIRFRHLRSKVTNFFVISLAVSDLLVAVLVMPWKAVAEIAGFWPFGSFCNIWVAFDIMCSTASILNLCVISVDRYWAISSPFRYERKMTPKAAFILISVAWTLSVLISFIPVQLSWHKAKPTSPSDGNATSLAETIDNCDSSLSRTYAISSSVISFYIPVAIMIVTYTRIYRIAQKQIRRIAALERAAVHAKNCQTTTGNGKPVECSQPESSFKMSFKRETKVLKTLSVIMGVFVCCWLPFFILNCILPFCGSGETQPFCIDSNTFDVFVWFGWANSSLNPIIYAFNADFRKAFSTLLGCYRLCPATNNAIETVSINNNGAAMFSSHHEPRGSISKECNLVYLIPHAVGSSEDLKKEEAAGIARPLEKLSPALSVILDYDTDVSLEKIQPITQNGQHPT
TRHR enhancer: allosterically enhances the human TRH receptor; P34981; TRHR cells, fluo-8 calcium fluorescence, EC20 TRH enhancement; enhancement, % at 2 µM; 360,000 compounds, 0.66% hits; AID 493056; in the data active means enhancement above about 30%; further: 0% is about no effect
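TRHR-expressing cells loaded with fluo-8 calcium dye were read kinetically (ex 480/em 530) during compound addition, then stimulated with an EC20 of TRH (10 nM final). Enhancement of the Gq-mediated intracellular calcium response was scored.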
D1 antagonist: antagonists of human D1 dopamine receptor; activity change, negative = inhibition, % at 10 µM; 360,000 compounds, 3.2% hits; AID 504652; P21728; HEK293 TREx D1 cells, calcium flux, dopamine EC80; stronger effect = lower value; in the data active means activity change below about -30%; further: on the % scale 0 is the no-effect control and ±100 the full control effect
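After overnight tetracycline induction at 30 C, force-coupled D1 HEK293 cells took up a no-wash calcium dye at room temperature. Compounds were added and monitored 180 s, and the response to EC80 dopamine was then recorded.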
D1 ag: activates the human D1 dopamine receptor; P21728; HEK293 T-REx D1 cells, calcium flux, agonist mode; activation, % at 2 µM; 360,000 compounds, 1% hits; AID 504660; further: 0% is about no effect
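Inducible HEK293 T-REx D1 cells, force-coupled to calcium signalling, were plated at 4000 cells/well with tetracycline and held overnight at 30 C. After no-wash calcium dye loading, compound-evoked calcium rise over 180 s flagged agonists.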
TRHR ag: agonists of human TRH receptor. AID 493084. 360,000 compounds, 0.18% hits. activation, % at 2 µM. TRHR cells, calcium flux fluo-8, FDSS agonist mode; further: 0% is about no effect
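Read-out: compound-evoked intracellular calcium rise in TRHR cells, fluo-8 dye, kinetic FDSS fluorescence at 1 s/cycle following a 10-cycle baseline. Cells cultured overnight before dye loading (30 min–1.5 h, RT).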
The depositor's hits bear a star; . = no result shown. Unless noted, no stated cut-off is given here; in the data, active means activation above about 30%; inactive means the rest.

SMILES	D1 PAM	TRHR enhancer	D1 antagonist	D1 ag	TRHR ag
O=C(Nc1ccc(F)cc1)OCCOc1ccc(Br)cc1	2.5	-5.3	-55.0*	6.6	-0.5
COC(=O)c1ccc(CN2C(=O)NC(CC(C)C)C2=O)cc1 (stereo unspecified)	1.7	3.8	-32.4*	6.7	0.8
CN(C)S(=O)(=O)c1ccc(S(=O)(=O)NCc2cccs2)cc1	-7.4	-1.5	17.4	2.8	0.5
CCn1c(CNc2cccc(Cl)c2)nnc1SCC(=O)OC1CCCCC1	-4.5	6.0	-43.1*	36.2*	-0.6
CC(=O)Nc1ccc(S(=O)(=O)NNC(=O)COc2ccc(Cl)cc2Cl)cc1	4.2	-2.2	1.3	2.3	0.1
COc1ccc(CN2CCN(CC(O)Cn3c4ccccc4c4ccccc43)CC2)cc1 (stereo unspecified)	-5.8	5.4	-93.5*	23.4	0.9
COc1ccccc1Cn1cc(C(=O)c2ccc(Cl)cc2)c(=O)c2ccccc21	-0.7	10.6	-2.2	13.2	-0.3
CCCN1CCC(NCC(C)c2ccccc2)CC1 (stereo unspecified)	-2.9	3.0	12.3	8.9	-0.1
CCOC(=O)CN(C(=O)CSc1nnc(COc2ccc(OC)cc2)n1C)c1ccccc1	-3.3	3.1	-45.7*	-1.3	-0.5
Cc1c(Cl)cccc1NC(=O)Nc1ccc2snnc2c1	-4.0	-1.0	-28.8	39.5*	2.3
Cc1cc2[nH]c(=O)cc(-c3ccccc3)n2n1	4.5	-7.9	-5.3	3.0	0.1
COc1ccc(CN(CC(=O)NC2CCCC2)C(=O)c2csnn2)cc1	-12.7	-8.9	-48.7*	0.8	0.4
CCn1c(C(=O)NC(C)c2ccc3c(c2)OCCO3)cc2sccc21 (stereo unspecified)	-1.4	0.9	-31.6*	5.8	-0.5
CC(=O)c1ccc(N2CCN(C(=O)c3cc4c(s3)-c3ccccc3OC4)CC2)cc1	-5.2	-1.3	-64.4*	0.1	0.2
COc1ccccc1N1CCN(C(=O)C2CCCN(S(=O)(=O)c3ccc4c(c3)oc(=O)n4C)C2)CC1 (stereo unspecified)	-9.5	-4.2	0.2	15.3	-0.4
O=C(COc1ccc(Cl)cc1)NNC(=O)C(=O)N1CCCCC1	-0.4	5.5	-25.8	-0.1	-0.8
CCOc1ccc(-n2c(O)c(/C=N/NC(=O)C3COc4ccccc4O3)c3ccccc3c2=O)cc1 (stereo unspecified)	2.5	-3.0	0.9	5.8	2.2
Cc1cccc(NC(=O)COc2coc(CN3CCc4ccccc4C3)cc2=O)c1	3.4	11.8	-28.7	-0.5	-0.9
Cc1cc([N+](=O)[O-])nn1CC(=O)Nc1cc(F)ccc1F	-0.1	13.7	6.7	3.1	0.8
COc1ccccc1CNC(=O)C(=O)NCC(c1cccs1)S(=O)(=O)c1ccc(F)cc1 (stereo unspecified)	-2.4	-7.4	.	13.9	0.4
CCOC(=O)Nc1ccc2nc3n(c(=O)c2c1)CCCCC3	3.1	2.1	3.0	4.6	0.4
Cc1cccc(OCCOC(=O)CN2C(=O)NC3(CCCC3)C2=O)c1	-1.6	5.9	-17.1	4.2	-0.9
CCCc1nnc(NC(=O)CCC(=O)N2CCN(CCn3c(C)ccc3C)CC2)s1	-2.6	-1.1	-1.3	1.2	1.2
Cc1ccccc1NC(=O)c1nnn(-c2ccc3c(c2)OCCO3)c1N	-6.2	3.5	-47.5*	14.2	0.1
Cc1cc(C)cc(C(=O)N(CCc2ccccc2)C2CC3CCC(C2)N3C)c1 (stereo unspecified)	-0.6	1.1	-31.0*	8.9	-0.3
SMILES	D1 PAM	TRHR enhancer	D1 antagonist	D1 ag	TRHR ag
CCOc1cc([N+](=O)[O-])c2nc(N)sc2c1	4.8	3.1	-6.2	0.4	0.3
O=C(Cc1cccs1)Nc1cccc(-c2nc3ccccc3o2)c1	-0.1	-0.5	-46.5*	2.4	4.5
COc1ccc(C(=O)NCc2ccccc2CN2CCCC2)cc1S(=O)(=O)N1CCOCC1	-19.4	4.4	-57.3*	0.7	0.3
CN(C)CCC=C1c2ccccc2CCc2ccccc21	-5.0	1.3	-66.7*	11.4	0.3
CCc1ccccc1NS(=O)(=O)c1ccc2c(c1)C(C)(C)C(=O)N2C	-5.3	1.8	-2.9	3.1	-0.2
COC(=O)C1=NN(c2ccc(Cl)cc2)C2C(=O)N(c3ccccc3OC)C(=O)C12 (stereo unspecified)	-3.0	1.0	2.6	0.7	0.3
Cc1ccccc1NC(=O)C(C)Sc1nnc(-c2ccncc2)n1CC1CCCO1 (stereo unspecified)	-0.9	8.1	12.0	0.4	-0.1
CCc1nn(CC(=O)NCCCN(C)Cc2ccccc2)c(=O)c2cc3sc(C)cc3n12	2.8	2.3	-37.2*	2.6	-0.7

From PubChem
